Inconclusive results are not listed. Activity calls are given as the source filed them. The call rests on the fitted dose curve; in most records, active means well fitted cell-killing curve with a large enough effect; inconclusive means small, poorly fitted or top-dose-only effect; inactive means flat fitted curve, though single readings scatter.
How the values were obtained:
[1] = Cell Viability - LYMP2-017 (AID 972); conditions: LYMP2-017 lymphoblastoid cell viability; further: nearly all actives have a fitted effect of over 55% in size
In short: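 Steps: plate 2500 lymphoblastoid cells per well; incubate 5 hr at 37 C; add compound across a concentration series and incubate 24 hr at 37 C; add CellTiter-Glo and read luminescence after 30 min at room temperature; fit Hill curves for AC50.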

[2] = Cell Viability - LYMP2-019 (AID 973); conditions: LYMP2-019 lymphoblastoid cell line viability; further: nearly all actives have a fitted effect of over 55% in size
In short: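 Cells plated at 2500/well and allowed 5 hr at 37 C before compound addition. After 24 hr incubation, CellTiter-Glo reagent was added, plates sat 30 min at room temperature, and luminescence was recorded.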

[3] = Cell Viability - LYMP2-021 (AID 974); conditions: LYMP2-021 lymphoblastoid cells viability;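 further: compound exposure lasts 24 hours at 37 °C; nearly all actives have a fitted effect of over 55% in size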
In short: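 Concentration-response cytotoxicity in a human lymphoblastoid line: 24 hr treatment at 37 C in complete culture medium, tetraoctylammonium bromide as positive control, luminescent ATP quantitation as viability measure.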

[4] = Cell Viability - LYMP2-023 (AID 975); conditions: LYMP2-023 lymphoblastoid cell viability; further: nearly all actives have a fitted effect of over 55% in size
In short: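 Concentration-dependent drop in intracellular ATP measures acute cytotoxicity in a human lymphoblastoid line treated for 24 hours in complete culture medium. AC50 values are taken from Hill-equation fits of qHTS data.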

[5] = Cell Viability - LYMP2-025 (AID 976); conditions: LYMP2-025 lymphoblastoid cell viability
In short: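 In qHTS format, LYMP2-025 lymphoblastoid cells in complete culture medium received compound for 24 hr; ATP-based CellTiter-Glo signal gave viability, with AC50 derived by Hill equation.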

[6] = Cell Viability - LYMP2-002 (AID 977); conditions: LYMP2-002 lymphoblastoid cell viability, qHTS
In short: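 Luminescent ATP readout (CellTiter-Glo, 30 min room temperature) after 24 h compound exposure at 37 C of a human lymphoblastoid line, 2500 cells/well. AC50 values derived by standard Hill fitting of qHTS concentration-response data.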

[7] = Cell Viability - LYMP2-006 (AID 978); conditions: LYMP2-006 lymphoblastoid cell viability, qHTS; further: nearly all actives have a fitted effect of over 60% in size
In short: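 Human lymphoblastoid cells, 2500 per well, were preincubated 5 hr at 37 C, then exposed to compounds for 24 hr at 37 C in complete medium. Viability was read as intracellular ATP by CellTiter-Glo luminescence; AC50 from Hill-equation fits of qHTS concentration-response data.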

[8] = Cell Viability - LYMP2-007 (AID 979); conditions: LYMP2-007 lymphoblastoid cell viability;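 further: cells exposed to compound for 24 h before reading; nearly all actives have a fitted effect of over 60% in size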
In short: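 Acute toxicity is scored as a concentration-dependent fall in intracellular ATP in human lymphoblastoid cells treated 24 hr at 37 C, measured by luciferase luminescence; Hill-equation modelling yields AC50.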

[9] = Cell Viability - LYMP2-008 (AID 980); conditions: LYMP2-008 lymphoblastoid cell viability, qHTS; further: nearly all actives have a fitted effect of over 60% in size
In short: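 Acute cytotoxicity is scored as concentration-dependent loss of cellular ATP in a human lymphoblastoid line after 24 hr treatment at 37 C. ATP is quantified by luciferase luminescence.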

[10] = Cell Viability - LYMP2-010 (AID 981); conditions: LYMP2-010 lymphoblastoid cell viability, qHTS; further: nearly all actives have a fitted effect of over 55% in size
In short: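 Acute toxicity is scored as a concentration-dependent loss of cellular ATP in human lymphoblastoid cells after 24 hr compound exposure in complete medium. Tetraoctylammonium bromide is the positive control.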

[11] = Cell Viability - LYMP2-012 (AID 982); conditions: LYMP2-012 lymphoblastoid cell viability qHTS
[12] = Cell Viability - LYMP2-014 (AID 983); conditions: LYMP2-014 lymphoblastoid cells, viability qHTS; further: nearly all actives have a fitted effect of over 50% in size
In short: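 Decrease in intracellular ATP after 24 hr treatment at 37 C, measured by luciferase luminescence, indicated cytotoxicity. Concentration-response data were fitted with the standard Hill equation to give AC50.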

[13] = Cell Viability - LYMP2-016 (AID 984); conditions: LYMP2-016 lymphoblastoid cell viability, qHTS; further: nearly all actives have a fitted effect of over 55% in size
In short: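 Human lymphoblastoid cells (LYMP2-016), 2500/well in complete medium, preincubated 5 hr at 37 C, then compound-treated 24 hr at 37 C. Intracellular ATP read by CellTiter-Glo luminescence after 30 min at room temperature; AC50 from Hill-equation concentration-response fits.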

[14] = Cell Viability - LYMP2-018 (AID 985); conditions: LYMP2-018 lymphoblastoid cells, viability (qHTS);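 further: compound exposure lasted 24 hr at 37 °C; nearly all actives have a fitted effect of over 50% in size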
In short: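 Acute cytotoxicity is scored as a concentration-dependent drop in intracellular ATP after 24 hr exposure of the lymphoblastoid line in complete culture medium, measured by luciferase luminescence. Potency is expressed as AC50 from Hill modelling.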

[15] = Cell Viability - LYMP2-020 (AID 986); further: nearly all actives have a fitted effect of over 55% in size
In short: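 Acute cytotoxicity in a human lymphoblastoid line is scored as a concentration-dependent fall in cellular ATP after 24 hr at 37 C in complete medium. The positive control is tetraoctylammonium bromide, and potency is given as Hill-fit AC50.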

[16] = Cell Viability - LYMP2-022 (AID 987); conditions: LYMP2-022 lymphoblastoid cell viability; further: nearly all actives have a fitted effect of over 55% in size
In short: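 Acute toxicity in a human lymphoblastoid line is scored as decreased intracellular ATP after 24 hr compound treatment at 37 C. ATP is measured by CellTiter-Glo luminescence; curves are fitted with the Hill equation to give AC50.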

[17] = Cell Viability - LYMP2-024 (AID 988); conditions: LYMP2-024 lymphoblastoid cell viability; further: nearly all actives have a fitted effect of over 60% in size
In short: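 Acute toxicity is measured as concentration-dependent loss of intracellular ATP in a human lymphoblastoid line treated 24 hours at 37 C. Luciferase luminescence quantifies ATP; AC50 values come from standard Hill-equation modelling.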

[18] = Cell Viability - LYMP2-026 (AID 989); conditions: LYMP2-026 lymphoblastoid cell viability, qHTS; further: nearly all actives have a fitted effect of over 50% in size
In short: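 Concentration-dependent loss of intracellular ATP in human lymphoblastoid cells after 24 hr at 37 C, quantified by luciferase luminescence. AC50 derived from standard Hill equation.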

[19] = Cell Viability - LYMP1-002 - Assay at 24 hr (AID 993); conditions: LYMP1-002 lymphoblastoid cells viability
In short: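 qHTS, LYMP1-002 lymphoblastoid, 24 h cpd, 37 C, CellTiter-Glo ATP luminescence; AC50 via Hill eq.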

Measured: Potency
Potency means the concentration at half of the fitted maximal effect.

O=C1c2c(O)ccc([N+](=O)[O-])c2C(=O)c2c([N+](=O)[O-])ccc(O)c21
active: [1] 31.6 µM | [2] 39.8 µM | [3] 39.8 µM | [4] 39.8 µM | [5] 39.8 µM | [6] 39.8 µM | [7] 31.6 µM | [8] 39.8 µM | [9] 31.6 µM | [10] 31.6 µM | [11] 39.8 µM | [12] 39.8 µM | [13] 31.6 µM | [14] 39.8 µM | [15] 39.8 µM | [16] 39.8 µM | [17] 39.8 µM | [18] 39.8 µM | [19] 39.8 µM
